Drawing on PubChem BioAssay (NCATS), this text covers Potency for 39 molecules.

Results filed as inconclusive are left out. Where a call stands in place of a potency, no number is given. Activity calls are given as the source filed them. Calls follow the shape of the dose curve; as a rule, active = well fitted inhibition curve with a large enough effect; inconclusive = small, poorly fitted or top-dose-only effect; inactive = flat fitted curve, though single readings scatter.
Potency is read from the fitted curve at half-maximal effect.

One assay relates to CP297. Nature of the assay: qHTS profiling for inhibitors of Plasmodium falciparum proliferation (AID 504749). Also: nearly all actives have a fitted effect of over 60% in size. Conditions: P. falciparum in erythrocytes, SYBR Green DNA, 72 h; series mostly up to 28.7 µM. The essentials: (§1)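 Parasite proliferation within erythrocytes, 72 h exposure. Endpoint: SYBR Green I fluorescence after overnight lysis at room temperature. Controls: 0.29 uM artemisinin, DMSO.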
In the case of `COc1cc2c(cc1OC)[C@@H](Cc1cc(OC)c(OC)c(OC)c1)[N+](C)(CCCOC(=O)CC/C=C/CCC(=O)OCCC[N+]1(C)CCc3cc(OC)c(OC)cc3[C@H]1Cc1cc(OC)c(OC)c(OC)c1)CC2` (stereo partly drawn), the Potency entry was “inactive”.
The same measure, in the same setting: the value for `Cc1ncc(COP(=O)(O)O)c(CN)c1O` was “inactive”; that for `C[C@H](N)C(=O)N[C@@H](C)P(=O)(O)O` was “inactive”; that for `CO[C@H]1C[C@@H]2CC[C@@H](C)[C@@](O)(O2)C(=O)C(=O)N2CCCC[C@H]2C(=O)O[C@H]([C@H](C)C[C@@H]2CC[C@@H](OC(=O)C(C)(CO)CO)[C@H](OC)C2)CC(=O)[C@H](C)/C=C(\C)[C@@H](O)[C@@H](OC)C(=O)[C@H](C)C[C@H](C)/C=C/C=C/C=C/1C` was “inactive”.
Still for that read-out and setting: the result for `CC1=C(/C=C/C(C)=C/C=C/C(C)=C/C(=O)Oc2c(C)c(C)c3c(c2C)CC[C@@](C)(CCC[C@H](C)CCC[C@H](C)CCCC(C)C)O3)C(C)(C)CCC1` reads “inactive”.
Same read-out and setting: the value for `CCCCCCCCCCCCCC(=O)OCC(COP(=O)([O-])OCC[N+](C)(C)C)OC(=O)CCCCCCCCCCCCC` (stereo not drawn) was “inactive”.
Regarding `CC(C)c1ncc([N+](=O)[O-])n1C`, the Potency result was “inactive”.
Still for that read-out and setting: the value for `NC(=O)[C@@H]1CCCN1C(=O)[C@H](Cc1cnc[nH]1)NC(=O)[C@@H]1CCC(=O)N1` was “inactive”; that for `Cc1ccccn1` was “inactive”.
Regarding `Nc1nccs1`, the Potency result was “inactive”.
The same measure, in the same setting: the value for `O=C(NCCNCC(O)COc1ccc(O)cc1)N1CCOCC1` (stereo not drawn) was “inactive”.
`CC(C)CCC[C@@H](C)[C@H]1CC[C@H]2[C@@H]3CC=C4C[C@@H](O)CC[C@]4(C)[C@H]3CC[C@]12C`: the Potency result was “inactive”.
The same measure, in the same setting: the value for `CS(=O)(=O)OCC(O)C(O)COS(C)(=O)=O` (stereo not drawn) was “inactive”.
Same read-out and setting: the value for `NCC[C@H](O)C(=O)N[C@@H]1C[C@H](N)[C@@H](O[C@H]2O[C@H](CN)CC[C@H]2N)[C@H](O)[C@H]1O[C@H]1O[C@H](CO)[C@@H](O)[C@H](N)[C@H]1O` was “inactive”.
Same read-out and setting: the result for `OCC(O)CO` reads “inactive”.
With `CCOc1ccc(NC(=S)Nc2ccc(OCC)cc2)cc1`, the Potency result is “inactive”.
Same read-out and setting: the value for `CCOC(=O)c1cc(-c2ccccc2)nc2ccc(C)cc12` was “inactive”; that for `OCl` was “inactive”.
Still for that read-out and setting: the result for `CCc1ncnc2cc(OC)c(OC)cc12` reads “inactive”.

Another assay concerns CP305. Described as above. Conditions: P. falciparum in erythrocytes, SYBR Green DNA, 72 h; series mostly up to 28.7 µM. The essentials:
as §1
For `S=C=Nc1ccc(N=C=S)cc1`, the Potency result is “inactive”.
Same read-out and setting: the result for `N=C(N)n1cccn1` reads “inactive”; that for `Cc1cccc(C)c1NC(=O)NC1=CCCN1C`, “inactive”; that for `Cc1cc(-c2ccc(N=Nc3ccc4c(S(=O)(=O)O)cc(S(=O)(=O)O)c(N)c4c3O)c(C)c2)ccc1N=Nc1ccc2c(S(=O)(=O)O)cc(S(=O)(=O)O)c(N)c2c1O`, “inactive”.
Still for that read-out and setting: the result for `O=P(O)(O)O` reads “inactive”.
The same measure, in the same setting: the value for `CN(CCO)CC(O)Cn1cnc2c1c(=O)n(C)c(=O)n2C` (stereo not drawn) (tested in a mixture with another compound) was “inactive”; that for `O=C(O)Cc1cc(I)c(Oc2ccc(O)c(I)c2)c(I)c1` was “inactive”.
As to `COC1=C(OC)C(=O)C(C/C=C(\C)CC/C=C(\C)CC/C=C(\C)CC/C=C(\C)CC/C=C(\C)CC/C=C(\C)CC/C=C(\C)CC/C=C(\C)CC/C=C(\C)CCC=C(C)C)=C(C)C1=O`, the Potency entry is “inactive”.
Same read-out and setting: the result for `CN=C1C=CC(=C(c2ccc(N(C)C)cc2)c2ccc(N(C)C)cc2)C=C1` reads 953 nM (active); that for `CCOc1ccc(S(=O)(=O)O)c2cccnc12`, “inactive”.
Same read-out and setting: the value for `FC(F)(F)COCC(F)(F)F` was “inactive”; that for `O=C(O)[C@H]1C(=CCO)O[C@H]2CC(=O)N12` was “inactive”; that for `CC1CC(O)CC(C)(C)C1` (stereo not drawn) was “inactive”.
As for `Cc1ncc(C[n+]2csc(CCOP(=O)(O)O)c2C)c(N)n1`, the Potency result is “inactive”.
Same read-out and setting: the value for `CCCCO` was “inactive”; that for `CCOC(=S)SSC(=S)OCC` was “inactive”.
Same read-out and setting: the result for `N[C@H](CC(=O)O)C(=O)O` reads “inactive”; that for `CCC(C(=O)NC(N)=O)c1ccccc1` (stereo not drawn), “inactive”.
Still for that read-out and setting: the result for `CCN(CC)CCOC(=O)c1cccnc1` reads “inactive”.
On to `NC(=S)NS(=O)(=O)c1ccc(N)cc1`, for which the Potency result is “inactive”.
Still for that read-out and setting: the result for `COc1cc2c(cc1OC)[C@@H](Cc1cc(OC)c(OC)c(OC)c1)[N+](C)(CCCOC(=O)CC/C=C/CCC(=O)OCCC[N+]1(C)CCc3cc(OC)c(OC)cc3[C@H]1Cc1cc(OC)c(OC)c(OC)c1)CC2` (stereo partly drawn) reads “inactive”; that for `Cc1ncc(COP(=O)(O)O)c(CN)c1O`, “inactive”.
As for `C[C@H](N)C(=O)N[C@@H](C)P(=O)(O)O`, the Potency entry is “inactive”.
The same measure, in the same setting: the result for `CO[C@H]1C[C@@H]2CC[C@@H](C)[C@@](O)(O2)C(=O)C(=O)N2CCCC[C@H]2C(=O)O[C@H]([C@H](C)C[C@@H]2CC[C@@H](OC(=O)C(C)(CO)CO)[C@H](OC)C2)CC(=O)[C@H](C)/C=C(\C)[C@@H](O)[C@@H](OC)C(=O)[C@H](C)C[C@H](C)/C=C/C=C/C=C/1C` reads “inactive”; that for `CC1=C(/C=C/C(C)=C/C=C/C(C)=C/C(=O)Oc2c(C)c(C)c3c(c2C)CC[C@@](C)(CCC[C@H](C)CCC[C@H](C)CCCC(C)C)O3)C(C)(C)CCC1`, “inactive”.
Regarding `CCCCCCCCCCCCCC(=O)OCC(COP(=O)([O-])OCC[N+](C)(C)C)OC(=O)CCCCCCCCCCCCC` (stereo not drawn), the Potency result was “inactive”.
Still for that read-out and setting: the value for `CC(C)c1ncc([N+](=O)[O-])n1C` was “inactive”; that for `NC(=O)[C@@H]1CCCN1C(=O)[C@H](Cc1cnc[nH]1)NC(=O)[C@@H]1CCC(=O)N1` was “inactive”.
On the same count and under the same terms, the result for `Cc1ccccn1` reads “inactive”; that for `Nc1nccs1`, “inactive”; that for `O=C(NCCNCC(O)COc1ccc(O)cc1)N1CCOCC1` (stereo not drawn), “inactive”.
On the same count and under the same terms, the value for `CC(C)CCC[C@@H](C)[C@H]1CC[C@H]2[C@@H]3CC=C4C[C@@H](O)CC[C@]4(C)[C@H]3CC[C@]12C` was “inactive”; that for `CS(=O)(=O)OCC(O)C(O)COS(C)(=O)=O` (stereo not drawn) was “inactive”.
In the case of `NCC[C@H](O)C(=O)N[C@@H]1C[C@H](N)[C@@H](O[C@H]2O[C@H](CN)CC[C@H]2N)[C@H](O)[C@H]1O[C@H]1O[C@H](CO)[C@@H](O)[C@H](N)[C@H]1O`, the Potency result was “inactive”.
As to `OCC(O)CO`, the Potency result was “inactive”.
On the same count and under the same terms, the result for `CCOc1ccc(NC(=S)Nc2ccc(OCC)cc2)cc1` reads “inactive”; that for `CCOC(=O)c1cc(-c2ccccc2)nc2ccc(C)cc12`, “inactive”; that for `OCl`, “inactive”.
With `CCc1ncnc2cc(OC)c(OC)cc12`, the Potency result is “inactive”.
